# Test results published in publication PMC7862700, “An all-to-all approach to the identification of sequence-specific readers for epigenetic DNA modifications on cytosine”.
# What was measured:
# Assay in all cases: DAPPL (digital affinity profiling via proximity ligation, sequencing); 10 mM Tris-HCl pH 7.5, 50 mM NaCl, 1 mM DTT, 4% glycerol, room temperature, 30 min; GST-TFs on glutathione beads, 16-mer random dsDNA library, 0.1% formaldehyde crosslink after washing; high values mean tight binding
# FLI1 = molecular target: T1, FLI1 (Homo sapiens, UniProt Q01543 1-452); settings: protein: recombinant; tags: N-terminal GST; dsDNA, one strand shown
# T1 sequence: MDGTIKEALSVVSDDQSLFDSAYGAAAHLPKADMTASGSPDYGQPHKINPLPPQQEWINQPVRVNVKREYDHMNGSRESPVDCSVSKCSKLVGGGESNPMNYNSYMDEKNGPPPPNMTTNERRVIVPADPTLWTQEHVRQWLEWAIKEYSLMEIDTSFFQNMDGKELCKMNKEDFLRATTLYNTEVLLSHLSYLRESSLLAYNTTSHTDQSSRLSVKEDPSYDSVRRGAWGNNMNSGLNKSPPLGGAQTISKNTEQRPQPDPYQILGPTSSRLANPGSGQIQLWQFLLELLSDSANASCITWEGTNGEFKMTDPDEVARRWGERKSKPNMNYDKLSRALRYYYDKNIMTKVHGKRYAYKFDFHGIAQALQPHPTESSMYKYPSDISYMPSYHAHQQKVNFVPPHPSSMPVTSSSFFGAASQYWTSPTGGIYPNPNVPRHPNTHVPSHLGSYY
# In short: (§1)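 GST fusions of human transcription factors were expressed in yeast and captured with glutathione beads. Once given DNA barcodes and pooled alongside a tag-only sample, they were incubated for 30 min at room temperature with 200 nmole of a random double-stranded 16-mer DNA library in Tris/NaCl/DTT/glycerol buffer, then washed, crosslinked (0.1% formaldehyde), proximity-ligated, PCR-amplified and sequenced on an Illumina NextSeq500. The binding signal of each hexamer is its read frequency for a factor divided by its frequency for the tag-only sample.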
# ELK1 = molecular target: T2, ELK1 (Homo sapiens, UniProt P19419 1-428); settings: protein: recombinant; tags: N-terminal GST; dsDNA, one strand shown
# T2 sequence: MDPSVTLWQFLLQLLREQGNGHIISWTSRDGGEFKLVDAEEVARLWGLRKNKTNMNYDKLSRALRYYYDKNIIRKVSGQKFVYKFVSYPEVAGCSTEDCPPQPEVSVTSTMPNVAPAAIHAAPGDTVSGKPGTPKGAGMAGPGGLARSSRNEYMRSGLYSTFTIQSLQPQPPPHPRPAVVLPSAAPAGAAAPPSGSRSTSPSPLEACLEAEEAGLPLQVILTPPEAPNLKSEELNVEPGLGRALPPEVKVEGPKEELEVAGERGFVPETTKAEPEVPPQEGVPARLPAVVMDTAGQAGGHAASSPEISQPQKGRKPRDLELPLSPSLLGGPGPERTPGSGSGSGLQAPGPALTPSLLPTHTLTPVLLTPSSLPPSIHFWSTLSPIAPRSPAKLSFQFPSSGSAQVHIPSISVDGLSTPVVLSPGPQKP
# In short: as §1
# GABPA = molecular target: T3, GABPA (Homo sapiens, UniProt Q06546 1-454); settings: protein: recombinant; tags: N-terminal GST; dsDNA, one strand shown
# T3 sequence: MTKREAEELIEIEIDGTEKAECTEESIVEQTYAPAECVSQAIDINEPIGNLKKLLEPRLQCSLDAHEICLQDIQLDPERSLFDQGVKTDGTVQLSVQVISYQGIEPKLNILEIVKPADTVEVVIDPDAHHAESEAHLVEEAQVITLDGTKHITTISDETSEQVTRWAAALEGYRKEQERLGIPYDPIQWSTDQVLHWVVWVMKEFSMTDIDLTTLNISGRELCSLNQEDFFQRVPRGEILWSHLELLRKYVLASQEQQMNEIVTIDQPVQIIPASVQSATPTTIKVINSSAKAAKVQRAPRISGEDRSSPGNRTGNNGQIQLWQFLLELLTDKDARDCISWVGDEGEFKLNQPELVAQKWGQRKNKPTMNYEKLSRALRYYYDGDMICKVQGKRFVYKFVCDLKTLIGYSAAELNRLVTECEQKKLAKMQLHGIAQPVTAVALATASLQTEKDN
# In short: as §1
# ERG = molecular target: T4, ERG (Homo sapiens, UniProt P11308 1-479); settings: protein: recombinant; tags: N-terminal GST; dsDNA, one strand shown
# T4 sequence: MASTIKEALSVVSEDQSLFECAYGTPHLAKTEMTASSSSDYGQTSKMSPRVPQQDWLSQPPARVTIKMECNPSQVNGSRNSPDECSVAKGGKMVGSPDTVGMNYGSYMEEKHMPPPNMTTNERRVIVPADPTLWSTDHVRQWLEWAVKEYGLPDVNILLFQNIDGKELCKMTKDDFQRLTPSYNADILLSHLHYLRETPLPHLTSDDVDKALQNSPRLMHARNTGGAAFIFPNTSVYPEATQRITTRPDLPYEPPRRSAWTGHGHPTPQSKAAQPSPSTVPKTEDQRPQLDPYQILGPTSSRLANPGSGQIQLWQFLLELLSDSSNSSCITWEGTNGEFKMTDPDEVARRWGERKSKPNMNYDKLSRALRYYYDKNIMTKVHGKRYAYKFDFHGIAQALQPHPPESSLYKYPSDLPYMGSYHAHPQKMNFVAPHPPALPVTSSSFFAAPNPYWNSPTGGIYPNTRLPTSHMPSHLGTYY
# In short: as §1
# ELF1 = ELF1 (Homo sapiens, UniProt P32519 1-619); settings: protein: recombinant; tags: N-terminal GST; dsDNA, one strand shown
# ELF1, sequence (P32519 whole entry): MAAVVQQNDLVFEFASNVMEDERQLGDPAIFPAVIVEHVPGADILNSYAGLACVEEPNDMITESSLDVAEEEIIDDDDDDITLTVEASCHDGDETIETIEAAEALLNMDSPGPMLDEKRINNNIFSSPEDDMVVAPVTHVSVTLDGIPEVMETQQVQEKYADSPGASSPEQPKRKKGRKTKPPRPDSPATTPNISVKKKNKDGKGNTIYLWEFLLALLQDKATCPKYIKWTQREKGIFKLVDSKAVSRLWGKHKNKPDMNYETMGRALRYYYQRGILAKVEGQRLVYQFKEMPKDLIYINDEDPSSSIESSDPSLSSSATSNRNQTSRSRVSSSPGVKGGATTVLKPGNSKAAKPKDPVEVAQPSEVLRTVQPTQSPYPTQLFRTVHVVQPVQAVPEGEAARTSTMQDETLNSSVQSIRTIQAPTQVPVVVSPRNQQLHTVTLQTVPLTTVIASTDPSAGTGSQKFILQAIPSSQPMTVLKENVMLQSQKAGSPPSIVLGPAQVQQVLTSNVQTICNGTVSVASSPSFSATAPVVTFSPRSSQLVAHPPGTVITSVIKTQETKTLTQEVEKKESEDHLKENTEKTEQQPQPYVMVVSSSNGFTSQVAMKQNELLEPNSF
# In short: as §1
# EHF = molecular target: T5, EHF (Homo sapiens, UniProt Q9NZC4 1-300); settings: protein: recombinant; tags: N-terminal GST; dsDNA, one strand shown
# T5 sequence: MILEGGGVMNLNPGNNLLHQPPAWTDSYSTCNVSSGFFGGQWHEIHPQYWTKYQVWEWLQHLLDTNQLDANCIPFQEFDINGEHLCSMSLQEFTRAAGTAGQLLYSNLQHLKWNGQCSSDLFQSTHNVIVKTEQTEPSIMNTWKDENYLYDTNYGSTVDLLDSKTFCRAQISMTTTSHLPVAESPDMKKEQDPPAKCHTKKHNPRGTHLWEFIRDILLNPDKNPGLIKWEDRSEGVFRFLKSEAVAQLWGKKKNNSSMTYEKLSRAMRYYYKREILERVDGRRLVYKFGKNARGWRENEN
# In short: as §1
# SPI1 = SPI1 (Homo sapiens, UniProt P17947 1-270); settings: protein: recombinant; tags: N-terminal GST; dsDNA, one strand shown
# In short: as §1
# SPIB = SPIB (Homo sapiens, UniProt Q01892 1-262); settings: protein: recombinant; tags: N-terminal GST; dsDNA, one strand shown
# SPIB, sequence (Q01892 whole entry): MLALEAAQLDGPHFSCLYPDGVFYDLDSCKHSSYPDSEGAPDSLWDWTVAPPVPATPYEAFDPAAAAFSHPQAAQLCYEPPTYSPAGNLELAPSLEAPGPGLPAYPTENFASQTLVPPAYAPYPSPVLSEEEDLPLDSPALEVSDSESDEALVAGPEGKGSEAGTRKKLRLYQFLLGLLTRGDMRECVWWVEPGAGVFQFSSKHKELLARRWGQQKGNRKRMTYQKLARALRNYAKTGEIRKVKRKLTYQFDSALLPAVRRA
# In short: as §1
# ELK3 = molecular target: T6, ELK3 (Homo sapiens, UniProt P41970 1-407); settings: protein: recombinant; tags: N-terminal GST; dsDNA, one strand shown
# T6 sequence: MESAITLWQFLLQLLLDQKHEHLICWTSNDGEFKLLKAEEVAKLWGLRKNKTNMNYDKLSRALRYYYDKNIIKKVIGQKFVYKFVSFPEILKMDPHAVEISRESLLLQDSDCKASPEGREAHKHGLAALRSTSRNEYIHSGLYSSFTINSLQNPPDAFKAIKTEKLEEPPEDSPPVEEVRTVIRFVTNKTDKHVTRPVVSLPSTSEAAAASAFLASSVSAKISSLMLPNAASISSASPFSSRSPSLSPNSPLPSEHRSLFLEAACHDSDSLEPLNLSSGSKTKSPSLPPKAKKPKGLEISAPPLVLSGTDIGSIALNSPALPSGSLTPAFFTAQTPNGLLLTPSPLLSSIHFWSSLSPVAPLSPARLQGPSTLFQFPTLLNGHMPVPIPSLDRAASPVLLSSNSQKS
# In short: as §1
# FEV = molecular target: T7, FEV (Homo sapiens, UniProt Q99581 1-238); settings: protein: recombinant; tags: N-terminal GST; dsDNA, one strand shown
# T7 sequence: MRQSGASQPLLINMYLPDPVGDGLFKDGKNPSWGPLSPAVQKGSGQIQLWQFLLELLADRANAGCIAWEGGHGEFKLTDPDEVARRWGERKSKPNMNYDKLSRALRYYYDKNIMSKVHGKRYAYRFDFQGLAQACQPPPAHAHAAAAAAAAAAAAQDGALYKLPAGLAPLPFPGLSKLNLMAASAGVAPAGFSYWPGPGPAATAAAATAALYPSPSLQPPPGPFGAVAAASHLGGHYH
# In short: as §1
# ETV5 = ETV5 (Homo sapiens, UniProt P41161 1-510); settings: protein: recombinant; tags: N-terminal GST; dsDNA, one strand shown
# ETV5, sequence (P41161 whole entry): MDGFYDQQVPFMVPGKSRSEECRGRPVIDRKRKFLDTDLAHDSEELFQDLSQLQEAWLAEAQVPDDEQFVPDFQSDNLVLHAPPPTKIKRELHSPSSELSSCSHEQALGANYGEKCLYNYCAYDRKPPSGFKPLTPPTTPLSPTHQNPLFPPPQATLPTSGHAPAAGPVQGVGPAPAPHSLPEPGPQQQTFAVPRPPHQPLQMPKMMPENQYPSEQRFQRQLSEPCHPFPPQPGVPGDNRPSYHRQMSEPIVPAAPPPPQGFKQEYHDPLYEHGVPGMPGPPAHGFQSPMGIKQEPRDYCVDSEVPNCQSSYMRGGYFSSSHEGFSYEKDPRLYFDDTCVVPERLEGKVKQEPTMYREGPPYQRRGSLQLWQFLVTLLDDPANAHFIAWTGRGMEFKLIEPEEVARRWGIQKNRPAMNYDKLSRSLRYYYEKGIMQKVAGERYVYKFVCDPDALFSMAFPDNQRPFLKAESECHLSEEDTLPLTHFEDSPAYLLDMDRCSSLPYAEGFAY
# In short: as §1
# HSF1 = HSF1 (Homo sapiens, UniProt Q00613 1-529); settings: protein: recombinant; tags: N-terminal GST; chain copies: 3; dsDNA, one strand shown
# HSF1, sequence (Q00613 whole entry): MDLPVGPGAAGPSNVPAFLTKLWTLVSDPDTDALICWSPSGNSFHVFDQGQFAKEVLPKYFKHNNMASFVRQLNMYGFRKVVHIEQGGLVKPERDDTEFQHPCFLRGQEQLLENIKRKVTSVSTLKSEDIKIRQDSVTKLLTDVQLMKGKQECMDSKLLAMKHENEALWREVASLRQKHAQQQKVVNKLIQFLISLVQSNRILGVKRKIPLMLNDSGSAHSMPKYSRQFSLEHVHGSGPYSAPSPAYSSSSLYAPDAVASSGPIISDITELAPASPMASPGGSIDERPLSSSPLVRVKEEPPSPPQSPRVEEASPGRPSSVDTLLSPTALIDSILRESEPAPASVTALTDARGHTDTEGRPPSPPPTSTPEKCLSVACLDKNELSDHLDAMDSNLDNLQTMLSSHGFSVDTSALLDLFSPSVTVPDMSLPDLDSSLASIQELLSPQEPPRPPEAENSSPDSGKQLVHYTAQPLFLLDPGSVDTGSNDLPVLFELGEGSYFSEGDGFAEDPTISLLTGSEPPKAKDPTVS
# In short: as §1
# SPIC = molecular target: T8, SPIC (Homo sapiens, UniProt Q8N5J4 1-248); settings: protein: recombinant; tags: N-terminal GST; dsDNA, one strand shown
# T8 sequence: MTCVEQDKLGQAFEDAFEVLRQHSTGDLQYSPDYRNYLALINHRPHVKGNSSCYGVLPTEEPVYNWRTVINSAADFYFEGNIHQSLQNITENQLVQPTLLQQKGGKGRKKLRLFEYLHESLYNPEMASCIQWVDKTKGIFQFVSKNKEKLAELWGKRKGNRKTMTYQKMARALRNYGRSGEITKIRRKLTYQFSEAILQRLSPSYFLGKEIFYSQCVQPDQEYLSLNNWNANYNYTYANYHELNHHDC
# In short: as §1
# ELF4 = ELF4 (Homo sapiens, UniProt Q99607 1-663); settings: protein: recombinant; tags: N-terminal GST; dsDNA, one strand shown
# ELF4, sequence (Q99607 whole entry): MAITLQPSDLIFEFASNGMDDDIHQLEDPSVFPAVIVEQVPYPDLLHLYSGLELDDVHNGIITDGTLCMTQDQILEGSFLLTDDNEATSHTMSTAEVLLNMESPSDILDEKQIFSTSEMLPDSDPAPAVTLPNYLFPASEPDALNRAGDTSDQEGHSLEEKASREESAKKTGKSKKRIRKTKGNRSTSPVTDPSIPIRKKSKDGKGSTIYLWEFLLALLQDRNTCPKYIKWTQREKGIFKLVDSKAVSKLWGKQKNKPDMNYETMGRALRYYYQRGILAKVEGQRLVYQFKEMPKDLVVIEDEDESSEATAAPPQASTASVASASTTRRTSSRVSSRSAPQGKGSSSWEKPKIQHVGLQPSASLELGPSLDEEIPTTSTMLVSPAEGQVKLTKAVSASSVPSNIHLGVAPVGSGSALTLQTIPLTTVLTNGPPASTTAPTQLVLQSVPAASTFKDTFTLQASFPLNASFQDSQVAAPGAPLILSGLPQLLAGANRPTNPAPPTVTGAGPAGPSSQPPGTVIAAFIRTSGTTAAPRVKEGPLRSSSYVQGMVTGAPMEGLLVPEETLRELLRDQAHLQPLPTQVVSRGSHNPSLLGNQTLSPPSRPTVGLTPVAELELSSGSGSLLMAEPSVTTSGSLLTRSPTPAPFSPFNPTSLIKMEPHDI
# In short: as §1
# ELK4 = molecular target: T9, ELK4 (Homo sapiens, UniProt P28324-2 1-405); settings: protein: recombinant; tags: N-terminal GST; dsDNA, one strand shown
# T9 sequence: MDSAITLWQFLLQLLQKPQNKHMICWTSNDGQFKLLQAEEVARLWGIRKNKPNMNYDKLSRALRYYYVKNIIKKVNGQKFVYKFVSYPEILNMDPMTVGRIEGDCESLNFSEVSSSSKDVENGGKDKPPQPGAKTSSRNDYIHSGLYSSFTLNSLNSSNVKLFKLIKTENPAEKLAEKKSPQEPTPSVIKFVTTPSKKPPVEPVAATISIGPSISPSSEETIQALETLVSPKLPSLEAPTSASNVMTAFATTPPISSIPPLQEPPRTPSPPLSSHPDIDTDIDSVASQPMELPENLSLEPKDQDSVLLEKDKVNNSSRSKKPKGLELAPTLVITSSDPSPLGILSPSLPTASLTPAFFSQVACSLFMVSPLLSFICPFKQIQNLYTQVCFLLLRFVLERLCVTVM
# In short: as §1
# ETV2 = molecular target: T10, ETV2 (Homo sapiens, UniProt O00321 1-342); settings: protein: recombinant; tags: N-terminal GST; dsDNA, one strand shown
# T10 sequence: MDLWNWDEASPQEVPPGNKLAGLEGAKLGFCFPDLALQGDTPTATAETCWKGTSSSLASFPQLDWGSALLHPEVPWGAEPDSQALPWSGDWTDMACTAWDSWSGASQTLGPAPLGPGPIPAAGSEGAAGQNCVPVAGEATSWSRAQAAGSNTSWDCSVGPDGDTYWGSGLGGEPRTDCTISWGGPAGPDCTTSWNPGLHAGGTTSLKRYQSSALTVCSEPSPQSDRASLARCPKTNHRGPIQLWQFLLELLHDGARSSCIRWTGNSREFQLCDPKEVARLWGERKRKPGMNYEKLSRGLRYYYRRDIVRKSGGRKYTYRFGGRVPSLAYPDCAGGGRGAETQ
# In short: as §1
# ELF3 = molecular target: T11, ELF3 (Homo sapiens, UniProt P78545 1-371); settings: protein: recombinant; tags: N-terminal GST; dsDNA, one strand shown
# T11 sequence: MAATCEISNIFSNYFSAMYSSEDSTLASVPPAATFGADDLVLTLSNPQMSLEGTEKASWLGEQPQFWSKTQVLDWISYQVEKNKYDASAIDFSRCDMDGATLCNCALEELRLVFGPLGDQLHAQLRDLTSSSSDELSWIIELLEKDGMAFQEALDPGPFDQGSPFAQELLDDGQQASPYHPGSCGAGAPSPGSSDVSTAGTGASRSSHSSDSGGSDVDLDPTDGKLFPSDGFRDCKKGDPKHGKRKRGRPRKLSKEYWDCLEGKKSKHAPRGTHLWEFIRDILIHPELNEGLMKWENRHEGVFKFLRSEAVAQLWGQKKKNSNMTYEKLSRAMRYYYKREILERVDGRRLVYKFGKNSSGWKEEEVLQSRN
# In short: as §1
# CRX = CRX (Homo sapiens, UniProt O43186 1-299); settings: protein: recombinant; tags: N-terminal GST; dsDNA, one strand shown
# CRX, sequence (O43186 whole entry): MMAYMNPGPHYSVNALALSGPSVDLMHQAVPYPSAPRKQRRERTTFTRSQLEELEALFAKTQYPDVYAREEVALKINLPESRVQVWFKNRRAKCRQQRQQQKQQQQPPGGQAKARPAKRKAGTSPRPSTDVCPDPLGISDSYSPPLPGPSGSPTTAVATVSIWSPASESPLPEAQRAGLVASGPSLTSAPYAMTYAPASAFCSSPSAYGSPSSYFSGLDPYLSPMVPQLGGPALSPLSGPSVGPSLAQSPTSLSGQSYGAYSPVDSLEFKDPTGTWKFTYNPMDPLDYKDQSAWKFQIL
# In short: as §1
# ETV1 = ETV1 (Homo sapiens, UniProt P50549 1-477); settings: protein: recombinant; tags: N-terminal GST; dsDNA, one strand shown
# ETV1, sequence (P50549 whole entry): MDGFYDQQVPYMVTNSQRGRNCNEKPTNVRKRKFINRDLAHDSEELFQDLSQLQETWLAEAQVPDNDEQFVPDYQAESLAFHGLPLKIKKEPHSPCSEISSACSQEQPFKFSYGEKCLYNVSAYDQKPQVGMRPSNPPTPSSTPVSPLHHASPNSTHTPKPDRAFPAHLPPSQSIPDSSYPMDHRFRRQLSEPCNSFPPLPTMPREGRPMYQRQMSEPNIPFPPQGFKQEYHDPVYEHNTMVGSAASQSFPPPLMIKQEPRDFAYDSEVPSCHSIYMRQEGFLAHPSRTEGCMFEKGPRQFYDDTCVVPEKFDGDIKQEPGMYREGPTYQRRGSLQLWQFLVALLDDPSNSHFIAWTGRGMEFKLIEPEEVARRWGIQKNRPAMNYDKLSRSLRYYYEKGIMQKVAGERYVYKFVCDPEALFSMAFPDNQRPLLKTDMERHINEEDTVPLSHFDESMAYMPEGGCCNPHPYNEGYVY
# In short: as §1
sequence,measurement,setting,value
TTAGGG,binding signal,FLI1,"1.03 fold enrichment (6-mer frequency, TF over GST control)"
same,binding signal,ELK1,"1.14 fold enrichment (6-mer frequency, TF over GST control)"
same,binding signal,GABPA,"1.13 fold enrichment (6-mer frequency, TF over GST control)"
same,binding signal,ERG,"1.15 fold enrichment (6-mer frequency, TF over GST control)"
same,binding signal,ELF1,"1.11 fold enrichment (6-mer frequency, TF over GST control)"
same,binding signal,EHF,"1.13 fold enrichment (6-mer frequency, TF over GST control)"
same,binding signal,SPI1,"1.25 fold enrichment (6-mer frequency, TF over GST control)"
same,binding signal,SPIB,"1.17 fold enrichment (6-mer frequency, TF over GST control)"
same,binding signal,ELK3,"1.07 fold enrichment (6-mer frequency, TF over GST control)"
same,binding signal,FEV,"1.13 fold enrichment (6-mer frequency, TF over GST control)"
same,binding signal,ETV5,"1.16 fold enrichment (6-mer frequency, TF over GST control)"
same,binding signal,HSF1,"1.48 fold enrichment (6-mer frequency, TF over GST control)"
same,binding signal,SPIC,"1.04 fold enrichment (6-mer frequency, TF over GST control)"
same,binding signal,ELF4,"1.16 fold enrichment (6-mer frequency, TF over GST control)"
same,binding signal,ELK4,"1.02 fold enrichment (6-mer frequency, TF over GST control)"
same,binding signal,ETV2,"1.15 fold enrichment (6-mer frequency, TF over GST control)"
same,binding signal,ELF3,"1.2 fold enrichment (6-mer frequency, TF over GST control)"
same,binding signal,CRX,"2.19 fold enrichment (6-mer frequency, TF over GST control)"
same,binding signal,ETV1,"1.03 fold enrichment (6-mer frequency, TF over GST control)"
